# PubChem BioAssay (NCATS)
# Where “and” joins values, the source holds several entries; their conditions need not be identical. Equal entries are not always repeated. Records with an inconclusive call do not appear. Where a call stands in place of a potency, no number is given. Values without a mark were called inactive. Calls of active or inactive are those of the source. Calls come from the whole dose curve; as a rule, active = well fitted curve in the direction sought with a large enough effect; inconclusive = small, poorly fitted or top-dose-only effect, or another doubt; inactive = no such curve, though single readings can be large; an effect the other way counts as inactive or inconclusive.
# Assays:
# [1] = qHTS of pediatric cancer cell lines to identify multiple opportunities for drug repurposing: Primary screen for BT-12 cells (AID 1347101); note: nearly all actives have a fitted effect of over 25% in size; note: potency is the fitted concentration of half-maximal effect
# In short: (§1)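 Cells (500-1,000/well) rested 5 h, then received compounds for 48 h; metabolically active cells were measured by CellTiter-Glo luminescence. Final concentrations spanned up to 46 µM (MIPE, 11-point) or 0.59 nM-46 µM (NPC, 8-point) in primary screens, 11-point in follow-ups.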
# [2] = qHTS of pediatric cancer cell lines to identify multiple opportunities for drug repurposing: Primary screen for Rh18 cells (AID 1347102); note: nearly all actives have a fitted effect of over 65% in size; note: potency is the fitted concentration of half-maximal effect
# In short: (§2)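 Viability after 48 h compound treatment at 37C, 500-1,000 cells/well, read as ATP luminescence with CellTiter-Glo. Primary screens used 11-point (MIPE, 0.78 nM-46 µM) or 8-point (NPC, 0.59 nM-46 µM) final concentrations; follow-up screens used 11-point dilutions.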
# [3] = qHTS of pediatric cancer cell lines to identify multiple opportunities for drug repurposing: Primary screen for OHS-50 cells (AID 1347103); note: nearly all actives have a fitted effect of over 40% in size; note: potency is the fitted concentration of half-maximal effect
# In short: as §1
# [4] = qHTS of pediatric cancer cell lines to identify multiple opportunities for drug repurposing: Primary screen for RD cells (AID 1347104); note: nearly all actives have a fitted effect of over 55% in size; note: potency is the fitted concentration of half-maximal effect
# In short: (§3)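 Following a 5-hour attachment period, cells at 500-1,000/well received compounds and were cultured for 48 hours. CellTiter-Glo was added and luminescence read to estimate viable, metabolically active cells.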
# [5] = qHTS of pediatric cancer cell lines to identify multiple opportunities for drug repurposing: Primary screen for control Hh wild type fibroblast cells (AID 1347106);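 note: series mostly up to about 46 µM; a drop in luminescence marks cytotoxicity and a rise apparent proliferation; nearly all actives have a fitted effect of over 55% in size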
# In short: as §2
# [6] = qHTS of pediatric cancer cell lines to identify multiple opportunities for drug repurposing: Primary screen for MG 63 (6-TG R) cells (AID 1347105); note: nearly all actives have a fitted effect of over 50% in size
# In short: as §3
# [7] = qHTS of pediatric cancer cell lines to identify multiple opportunities for drug repurposing: Primary screen for Rh41 cells (AID 1347108); note: nearly all actives have a fitted effect of over 70% in size; note: potency is the fitted concentration of half-maximal effect
# In short: as §3
# [8] = qHTS of pediatric cancer cell lines to identify multiple opportunities for drug repurposing: Primary screen for Rh30 cells (AID 1347107); note: nearly all actives have a fitted effect of over 75% in size; note: potency is the fitted concentration of half-maximal effect
# In short: as §2
# [9] = qHTS of pediatric cancer cell lines to identify multiple opportunities for drug repurposing: Confirmatory screen for NB1643 cells (AID 1347109); note: nearly all actives have a fitted effect of over 45% in size
# In short: as §2
# [10] = qHTS of pediatric cancer cell lines to identify multiple opportunities for drug repurposing: Confirmatory screen for A673 cells (AID 1347110);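 note: cells exposed to compound for 48 h before the viability read; nearly all actives have a fitted effect of over 65% in size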
# In short: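 A673 cells seeded at 500-1,000 cells/well, rested 5 h, then dosed; primary MIPE 11-point (0.78 nM to 46 µM), NPC (0.59 nM to 46 µM); confirmatory 11-point. CellTiter-Glo luminescence after 48 h.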
# [11] = qHTS of pediatric cancer cell lines to identify multiple opportunities for drug repurposing: Confirmatory screen for BT-12 cells (AID 1347112); note: nearly all actives have a fitted effect of over 55% in size
# In short: as §2
# [12] = qHTS of pediatric cancer cell lines to identify multiple opportunities for drug repurposing: Confirmatory screen for LAN-5 cells (AID 1347113); note: nearly all actives have a fitted effect of over 65% in size
# In short: as §2
# [13] = qHTS of pediatric cancer cell lines to identify multiple opportunities for drug repurposing: Confirmatory screen for NB-EBc1 cells (AID 1347115);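 note: cells exposed to compound for 48 h before the viability read; nearly all actives have a fitted effect of over 45% in size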
# In short: as §2
# [14] = qHTS of pediatric cancer cell lines to identify multiple opportunities for drug repurposing: Confirmatory screen for BT-37 cells (AID 1347117); note: nearly all actives have a fitted effect of over 55% in size
# In short: as §2
# [15] = qHTS of pediatric cancer cell lines to identify multiple opportunities for drug repurposing: Confirmatory screen for MG 63 (6-TG R) cells (AID 1347119); note: nearly all actives have a fitted effect of over 55% in size
# In short: as §2
# [16] = qHTS of pediatric cancer cell lines to identify multiple opportunities for drug repurposing: Confirmatory screen for control Hh wild type fibroblast cells (AID 1347121); note: nearly all actives have a fitted effect of over 70% in size
# In short: as §2
# [17] = qHTS of pediatric cancer cell lines to identify multiple opportunities for drug repurposing: Confirmatory screen for U-2 OS cells (AID 1347122); note: nearly all actives have a fitted effect of over 65% in size
# In short: as §2
# [18] = qHTS of pediatric cancer cell lines to identify multiple opportunities for drug repurposing: Confirmatory screen for RD cells (AID 1347124)
# In short: as §2
# [19] = qHTS of pediatric cancer cell lines to identify multiple opportunities for drug repurposing: Confirmatory screen for Rh18 cells (AID 1347125); note: nearly all actives have a fitted effect of over 55% in size
# In short: as §2
# [20] = qHTS of pediatric cancer cell lines to identify multiple opportunities for drug repurposing: Confirmatory screen for SJ-GBM2 cells (AID 1347116); note: nearly all actives have a fitted effect of over 60% in size
# In short: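 Viability measured as metabolically active cells via CellTiter-Glo luminescence following 48 hours of compound exposure, 11-point dilutions in confirmatory testing. 500-1,000 cells/well plated 5 hours before dosing; controls were DMSO and 2.3 µM bortezomib.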
structure (smiles),measurement,setting,value
Cc1cc(O)c2c(c1)C(=O)c1cc(O)cc(O)c1C2=O,Potency,[1],inactive
same,Potency,[2],inactive
same,Potency,[3],inactive
same,Potency,[4],inactive
same,Potency,[5],inactive
S=c1nc[nH]c2nc[nH]c12,Potency,[1],15.5 µM (active) and 24.3 µM (active)
same,Potency,[2],inactive
same,Potency,[3],2.19 µM (active) and 3.06 µM (active)
same,Potency,[4],inactive
same,Potency,[6],inactive
same,Potency,[5],inactive
same,Potency,[7],inactive
CC1Cc2ccccc2N1NC(=O)c1ccc(Cl)c(S(N)(=O)=O)c1 (centres undefined),Potency,[1],inactive
same,Potency,[2],inactive
same,Potency,[3],inactive
same,Potency,[4],inactive
same,Potency,[5],inactive
same,Potency,[8],inactive
same,Potency,[7],inactive
O=C(OC1C[C@H]2CC[C@@H](C1)[N+]21CCCC1)C(O)(c1ccccc1)c1ccccc1 (some centres undefined),Potency,[1],inactive
same,Potency,[2],inactive
same,Potency,[3],inactive
same,Potency,[4],inactive
same,Potency,[5],inactive
same,Potency,[8],inactive
CC(C)[C@H](N)C(=O)OCCOCn1cnc2c(=O)[nH]c(N)nc21,Potency,[1],inactive
same,Potency,[2],inactive
same,Potency,[3],inactive
same,Potency,[4],inactive
same,Potency,[5],inactive
same,Potency,[8],inactive
same,Potency,[7],inactive
NCCCCNCCCN,Potency,[1],inactive
same,Potency,[2],inactive
same,Potency,[3],inactive
same,Potency,[4],inactive
same,Potency,[6],inactive
same,Potency,[8],inactive
same,Potency,[7],23.5 µM (active)
O=C(CCc1ccc(O)cc1)c1c(O)cc(O)cc1O,Potency,[1],1.22 µM (active)
same,Potency,[2],inactive
same,Potency,[3],432 nM (active)
same,Potency,[4],inactive
same,Potency,[6],inactive
same,Potency,[5],inactive
same,Potency,[8],inactive
same,Potency,[9],inactive
same,Potency,[10],inactive
same,Potency,[11],inactive
same,Potency,[12],inactive
same,Potency,[13],inactive
same,Potency,[14],inactive
same,Potency,[15],inactive
same,Potency,[16],inactive
same,Potency,[17],inactive
same,Potency,[18],inactive
same,Potency,[19],inactive
c1cnc2cc3c(cc2n1)C1CNCC3C1,Potency,[1],inactive
same,Potency,[2],inactive
same,Potency,[3],inactive
same,Potency,[4],inactive
same,Potency,[6],inactive
same,Potency,[5],inactive
same,Potency,[8],inactive
same,Potency,[9],inactive
same,Potency,[10],inactive
same,Potency,[11],inactive
same,Potency,[12],inactive
same,Potency,[13],inactive
same,Potency,[14],inactive
same,Potency,[15],inactive
same,Potency,[16],inactive
same,Potency,[17],inactive
same,Potency,[18],inactive
CCOc1cc(CC(=O)N[C@@H](CC(C)C)c2ccccc2N2CCCCC2)ccc1C(=O)O,Potency,[1],inactive
same,Potency,[2],inactive
same,Potency,[3],inactive
same,Potency,[4],inactive
same,Potency,[6],inactive
same,Potency,[5],inactive
same,Potency,[8],inactive
same,Potency,[7],inactive
same,Potency,[9],inactive
same,Potency,[11],inactive
same,Potency,[12],inactive
same,Potency,[20],inactive
same,Potency,[14],inactive
same,Potency,[16],inactive
same,Potency,[17],inactive
same,Potency,[18],inactive
same,Potency,[19],inactive
NS(=O)(=O)c1cc(C(=O)O)c(NCc2ccco2)cc1Cl,Potency,[1],inactive
same,Potency,[2],inactive
same,Potency,[3],inactive
same,Potency,[4],inactive
same,Potency,[5],inactive
same,Potency,[8],inactive
same,Potency,[7],inactive
Oc1ccc(OCc2ccccc2)cc1,Potency,[1],inactive
same,Potency,[2],inactive
same,Potency,[3],inactive
same,Potency,[4],inactive
same,Potency,[5],inactive
same,Potency,[8],inactive
same,Potency,[7],inactive
Cc1cc(=O)oc2cc(O)ccc12,Potency,[1],inactive
same,Potency,[2],inactive
same,Potency,[3],inactive
same,Potency,[4],inactive
same,Potency,[5],inactive
same,Potency,[8],inactive
same,Potency,[7],inactive
O=Nc1c(-c2c(O)[nH]c3cc(Br)ccc23)[nH]c2ccccc12,Potency,[1],24.3 µM (active)
same,Potency,[2],18.7 µM (active)
same,Potency,[3],19300 nM (active)
same,Potency,[4],16.6 µM (active)
same,Potency,[5],inactive
same,Potency,[8],18.7 µM (active)
same,Potency,[7],14.8 µM (active)
CCC[C@@H]1C[C@@H](C(=O)N[C@@H]([C@H]2O[C@H](SC)[C@H](O)[C@@H](O)[C@H]2O)[C@@H](C)O)N(C)C1,Potency,[1],inactive
same,Potency,[2],inactive
same,Potency,[3],inactive
same,Potency,[4],inactive
same,Potency,[5],inactive
same,Potency,[8],inactive
same,Potency,[7],inactive
NC(=NCc1ccccc1)NC(=O)c1nc(Cl)c(N)nc1N,Potency,[1],inactive
same,Potency,[2],inactive
same,Potency,[3],inactive
same,Potency,[4],26.4 µM (active)
same,Potency,[5],inactive
COC(=O)N[C@H](C(=O)N[C@@H](Cc1ccccc1)[C@@H](O)CN(Cc1ccc(-c2ccccn2)cc1)NC(=O)[C@@H](NC(=O)OC)C(C)(C)C)C(C)(C)C,Potency,[1],inactive
same,Potency,[2],inactive
same,Potency,[3],inactive
same,Potency,[4],inactive
same,Potency,[5],inactive
same,Potency,[8],inactive
same,Potency,[7],inactive
CC1=C(C(=O)O)N2C(=O)[C@@H](NC(=O)[C@H](N)C3=CCC=CC3)[C@H]2SC1,Potency,[1],inactive
same,Potency,[2],inactive
same,Potency,[3],inactive
same,Potency,[4],inactive
same,Potency,[5],inactive
same,Potency,[8],inactive
C[C@@H](N)C1CCC(C(=O)Nc2ccncc2)CC1 (some centres undefined),Potency,[1],inactive
same,Potency,[2],inactive
same,Potency,[3],inactive
same,Potency,[4],inactive
same,Potency,[5],inactive
same,Potency,[8],inactive
same,Potency,[7],inactive
O=C(NC(Cc1cc(=O)[nH]c2ccccc12)C(=O)O)c1ccc(Cl)cc1 (centres undefined),Potency,[1],inactive
same,Potency,[2],inactive
same,Potency,[3],inactive
same,Potency,[4],inactive
same,Potency,[5],inactive
same,Potency,[8],inactive
same,Potency,[7],inactive
C[C@]12CCC(=O)C=C1CC[C@@H]1[C@H]2[C@@H](O)C[C@@]2(C)[C@H]1CC[C@]2(O)C(=O)CO,Potency,[1],inactive
same,Potency,[2],inactive
same,Potency,[3],inactive
same,Potency,[4],inactive
same,Potency,[6],inactive
same,Potency,[5],inactive
same,Potency,[8],inactive
same,Potency,[7],inactive
same,Potency,[9],inactive
same,Potency,[10],inactive
same,Potency,[11],inactive
same,Potency,[12],inactive
same,Potency,[13],inactive
same,Potency,[20],inactive
same,Potency,[15],inactive
same,Potency,[16],inactive
same,Potency,[17],inactive
same,Potency,[18],inactive
same,Potency,[19],inactive
Cc1ncc([N+](=O)[O-])n1CC(C)O (centres undefined),Potency,[1],inactive
same,Potency,[2],inactive
same,Potency,[3],inactive
same,Potency,[4],inactive
same,Potency,[5],inactive
same,Potency,[8],inactive
O=C(O)c1cn(-c2ccc(F)cc2)c2cc(N3CCNCC3)c(F)cc2c1=O,Potency,[1],inactive
same,Potency,[2],inactive
same,Potency,[3],inactive
same,Potency,[4],inactive
same,Potency,[5],inactive
same,Potency,[8],inactive
